Source: PubChem BioAssay (several laboratories)
Only some compounds are listed: those with a hit (about 2.4% of all), similar ones and a draw of the others.
PERK inhibitor = block of dimerizer-induced PERK translation repression, primary screen, PERK inhibitor project, CHO PERK-DD cells, SEAP luminescence, HTS; inhibition, % at 5.6 µM; Eukaryotic translation initiation factor 2-alpha kinase 3 (Homo sapiens), Q9NZJ5; 0.17% of 220,000 active; CHO PERK-DD fusion, SEAP luminescence translation reporter;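 active means inhibition above the mean inhibition of all tested compounds plus 3 SD, set separately per screening campaign, cut at about 2.9% in these data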;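 further: PERK kinase domain activated by AP20187 dimerizer at 100 nM; 0% = DMSO with dimerizer and 100% = rapamycin at 8.4 µM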
Target sequence (Q9NZJ5 whole entry, looked up, the tested form may be a part): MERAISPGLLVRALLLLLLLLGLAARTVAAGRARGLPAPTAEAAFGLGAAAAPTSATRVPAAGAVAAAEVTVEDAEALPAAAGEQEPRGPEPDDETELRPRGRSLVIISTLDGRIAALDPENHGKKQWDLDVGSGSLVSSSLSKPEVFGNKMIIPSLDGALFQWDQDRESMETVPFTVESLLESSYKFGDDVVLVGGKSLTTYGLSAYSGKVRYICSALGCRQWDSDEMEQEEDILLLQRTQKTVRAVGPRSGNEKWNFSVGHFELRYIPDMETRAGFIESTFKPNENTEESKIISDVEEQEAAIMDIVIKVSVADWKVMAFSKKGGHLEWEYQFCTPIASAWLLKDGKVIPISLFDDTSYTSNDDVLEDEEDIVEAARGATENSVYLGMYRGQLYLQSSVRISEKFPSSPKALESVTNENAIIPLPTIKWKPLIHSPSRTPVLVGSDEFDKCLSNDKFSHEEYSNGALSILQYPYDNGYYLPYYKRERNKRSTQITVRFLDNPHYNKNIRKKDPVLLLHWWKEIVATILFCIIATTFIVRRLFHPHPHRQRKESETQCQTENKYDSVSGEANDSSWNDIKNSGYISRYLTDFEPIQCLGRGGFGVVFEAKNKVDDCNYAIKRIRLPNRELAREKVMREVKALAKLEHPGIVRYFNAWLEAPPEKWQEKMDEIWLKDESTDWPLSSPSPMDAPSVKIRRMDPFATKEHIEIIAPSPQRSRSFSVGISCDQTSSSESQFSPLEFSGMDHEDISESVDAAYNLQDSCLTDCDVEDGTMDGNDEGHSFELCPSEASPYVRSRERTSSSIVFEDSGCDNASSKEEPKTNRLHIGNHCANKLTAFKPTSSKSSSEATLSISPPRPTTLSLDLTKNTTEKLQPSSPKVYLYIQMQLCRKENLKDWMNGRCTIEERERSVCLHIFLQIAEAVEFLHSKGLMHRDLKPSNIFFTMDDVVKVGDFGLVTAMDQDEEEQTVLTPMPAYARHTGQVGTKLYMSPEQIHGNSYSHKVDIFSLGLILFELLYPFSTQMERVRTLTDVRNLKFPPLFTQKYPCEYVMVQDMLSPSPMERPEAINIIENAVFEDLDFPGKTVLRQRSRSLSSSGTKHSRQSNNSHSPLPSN
PfM18AAP inh = PfM18AAP inhibitors, malaria aminopeptidase, primary screen, biochemical, QFRET, recombinant enzyme; M18 aspartyl aminopeptidase (Plasmodium falciparum 3D7); H-Glu-NHMec fluorogenic cleavage; inhibition, % at 7.35 µM; 1.2% of 290,000 active; AID 1822, 2009;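 active means inhibition above the campaign mean inhibition over all tested compounds plus 3 SD, cut at about 28% in these data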;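 further: 0% = plate median of test compound wells and 100% = 2 mM ZnCl2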
eIF4H inh = human eIF4H binding inhibitors, primary screen, translation initiation inhibitor project, biochemical, uHTS, fluorescence polarization. inhibition, % at 35 µM. 0.94% of 290,000 active. Eukaryotic translation initiation factor 4H (Homo sapiens), Q15056. eIF4H fluorescence polarization binding assay. AID 2012, 2009;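 further: calls also rest on retests at 20 µM and on dose response follow-up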
PABP FP inh = PABP poly(A) RNA binding inhibitors, primary screen, biochemical, fluorescence polarization, uHTS. AID 2014, 2009. inhibition, % at 35 µM. Polyadenylate-binding protein 1 (Homo sapiens), P11940. 1% of 290,000 active;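 further: calls also rest on retests at 20 µM and on dose response follow-up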
eIF4E-4G inh = eIF4E–eIF4G protein interaction inhibitors, primary screen, biochemical, uHTS, TR-FRET, eIF4GI fragment | AID 782, 2007 | 0.37% of 220,000 active | Eukaryotic translation initiation factor 4E (Mus musculus) + Eukaryotic translation … | inhibition, % at 21.7 µM | TR-FRET eIF4E-eIF4GI(517-606) binding, 2 h;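 active means inhibition above about 30%, limit read from the data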;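 further: 0% = full FRET control wells and 100% = background wells lacking eIF4GI fragment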
MLLE-PAM2 inh = inhibitors of PABP1 MLLE–PAM2 peptide binding, primary screen, biochemical, fluorescence polarization, FITC-PAM2, GST-MLLE. inhibition, % at 20 µM. Polyadenylate-binding protein 1 (Homo sapiens), P11940. AID 588489, 2011. 0.36% of 360,000 active; in the data active means inhibition above about 35%, passing the limit was not always enough;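 further: plate controls were DMSO wells with GST-MLLE for no effect and wells lacking GST-MLLE protein for full effect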
The depositor's hits bear a star; u = inconclusive; x = no result given; + = active, no number; [ ] = remark or other dose. Unless noted, how the calls were made is not given here.

SMILES	PERK inhibitor	PfM18AAP inh	eIF4H inh	PABP FP inh	eIF4E-4G inh	MLLE-PAM2 inh
Cc1nc2cc(-c3ccsc3-n3c(C)ccc3C)[nH]n2c(=O)c1Cl	2	9	85*	83*	1	4
Cc1ccc(NC(=O)C(C)Sc2nnc3n2CCCCC3)cc1S(=O)(=O)N1CCOCC1 (stereo unspecified)	x	x	x	x	x	9
COc1cc(/C=c2\s/c(=C(/C#N)C(=O)N3CCCC3)n(-c3ccccc3)c2=O)ccc1O	0	1	80*	112*	6	-33
CCOc1ccc2c(c1)-c1c(ssc1=S)C(C)(C)N2C(=O)CSC1=NCCS1	0	-3	1	1	10	46*
Cc1ccc(-c2cc(C(=O)N/N=C/c3ccco3)n[nH]2)s1	1	-3	94*	+	5	1
Cc1ccc(C)c(/C=N/Nc2nc3ccccc3c(=O)n2O)c1	1	31*	-7	10	-1	15
CSc1nc2c(=S)[nH]c(=S)[nH]c2s1	x	x	x	x	x	39*
COc1cccc(/C=C2\SC(=S)N(c3cccnc3)C2=O)c1OC	0	-6	0	24	7	55*
CC(O)CNc1nc2ccccc2n1CC(=O)NCCc1ccc(Cl)cc1 (stereo unspecified)	0	4	6	8	34*	-6
CN1C2C=C3C(C#N)=C(N)C(C#N)(C#N)[C@@H](c4cccs4)C3C1CC2 (stereo partly specified)	1	9	59*	53*	-1	17
CCc1noc(C)c1C(=O)N1CCN(S(=O)(=O)c2ccccc2C(F)(F)F)CC1	x	x	x	x	x	88*
CC(=O)Nc1ccc(C(=O)NCCCOC(C)C)cc1	0	-14	13	-2	2	3
CCCSc1nnc(N2C(=O)C(O)=C(C(=O)c3ccco3)C2c2ccccc2F)s1 (stereo unspecified)	x	21	u	95*	x	19
COc1cc2c(cc1OC)CN(C(=O)COc1ccc(C#N)cc1)CC2	0	4	6.8*	64*	-6	13
COc1ccccc1NC(=O)CSc1nnc(-c2ccoc2C)n1CC1CCCO1 (stereo unspecified)	-1	4	-7	0	0	-2
O=C(Nc1ccc(S(=O)(=O)Nc2nccs2)cc1)c1ccc(F)c(S(=O)(=O)N2CCOCC2)c1	1	3	52*	-3	-2	-54
CC(=O)c1ccc2ccccc2c1OC(=O)c1ccncc1	x	x	x	x	x	2
CCOC(=O)CNC(=O)CSc1nc(-c2ccccc2)ns1	1	28*	-6	-11	-3	19
CCCc1cc(=O)[nH]c(SCC(=O)Nc2cccc(S(=O)(=O)N3CCOCC3)c2)n1	x	x	x	x	x	3
COc1ccc(C(C)=O)cc1COC(=O)c1ccc(C)c(S(=O)(=O)N2CCOCC2)c1	x	x	x	x	x	-9
COc1ccc(Cc2nnc(-c3ccc(F)cc3)o2)cc1OC	0	0	-1	-11	0	4
FC(F)(F)C(F)(F)C(F)(F)c1nc2nc(Cl)c(Cl)nc2[nH]1	x	x	x	x	x	49*
O=C(CSc1nc(O)c(Cc2ccccc2)c(=O)[nH]1)N1CCOCC1	0	0	5	-17	2	1
ClC(/C=N/n1cnnc1)=C/c1ccccc1	1	32*	2	2	0	-12
CC(C)C(NC(=O)c1ccc(C(C)(C)C)cc1)C(=O)NC1=NCCS1 (stereo unspecified)	-3	-10	-9	-6	3	16
SMILES	PERK inhibitor	PfM18AAP inh	eIF4H inh	PABP FP inh	eIF4E-4G inh	MLLE-PAM2 inh
Cc1cc(C)nc(SCc2cn3cc(Cl)ccc3n2)n1	0	0	8	37	7	-2
Oc1ccc(N=Cc2ccc(O)c(O)c2)cc1	-1	46*	106*	56*	19	4
CCNc1cc2oc(=O)c(CN3CCOCC3)c(C)c2cc1C	0	25	u	u	0	48*
[N-]=[N+]=NC1CC(CO)OC1n1ccc(=O)[nH]c1=O (stereo unspecified)	x	-1	0	3	x	8
O=C(CCN1CCCCC1)N1CCc2c([nH]c3ccccc23)C1c1cccnc1 (stereo unspecified)	x	x	x	x	x	4
C/C(=N\NC(=O)COc1ccccc1)c1ccc(O)cc1	1	1	-1	-1	-3	-1
COc1cc(NC(=O)CSc2ccc(-c3ccco3)nn2)cc(OC)c1	x	-19	60*	-2	x	19
COc1cccc(C(=O)NCCSCc2c(F)cccc2Cl)c1	x	-6	1	8	x	-4
O=C(O)CCCCCNc1ccc2nsnc2c1[N+](=O)[O-]	2	2	-2	5	1	0
Cc1ccc(-n2c(C)cc(C(=O)CN3CCOCC3)c2C)cc1C	0	2	+	67*	-2	-6
Clc1ccc(OCCCn2cncn2)cc1Cl	1	-1	0	8	93*[fluorescence artefact?]	-3
CCN(C(=O)CSc1nnc(-c2cccs2)o1)C1CCS(=O)(=O)C1 (stereo unspecified)	1	-9	3	-17	4	-8
Cc1nn(C)cc1C(=O)NNC(=S)Nc1ccccc1	0	14	3	5	0	-8
O=C(c1cc(F)c(F)cc1Cl)N1CCN(CCc2ccccc2)CC1	x	-3	0	6	x	2
Cc1ccccc1NC(=O)/C(C#N)=C\c1cc(C)n(-c2ccc(C(=O)O)cc2)c1C	1	-3	u	40*	5	-14
CCOC(=O)N1CCN(c2cc(NCCC(=O)O)c3c4c(onc24)-c2ccccc2C3=O)CC1	-1	6	86*	73*	6	141
COc1ccc(C(CC(=O)N2CCOCC2)c2c(OC)cc(OC)c3c(-c4ccccc4)cc(=O)oc23)cc1 (stereo unspecified)	x	x	93*	52*	27	2
Cc1onc(-c2c(Cl)cccc2Cl)c1C(=O)ONC(=O)c1cc(C(F)(F)F)cc(C(F)(F)F)c1	3.0*	5	0	-4	2	-5
O=C(COc1ccc(Cl)cc1)OCc1ccc(Cl)cc1	x	x	x	x	x	8
CC(C)(C)[C@@H]1C=C(C(=O)N2CCN(Cc3ccc4c(c3)OCO4)CC2)O[C@H](OCc2ccc(CO)cc2)C1	0	-1	-13	-3	-3	-3
Cn1c(SCC(=O)N/N=C/C=C\c2ccco2)nc2ccccc21	-1	9	90*	56*	5	-14
O=C(CCCN1C(=O)/C(=C/c2ccccc2Cl)SC1=S)NCCCN1CCOCC1	x	0	-9	-18	x	41*
